High-throughput results from PubChem BioAssay.
This excerpt belongs to a sample that is enriched for hits.
Tb PYK inh – inhibitors of Trypanosoma brucei pyruvate kinase. Potency, µM (doses to about 76.8 µM), without a hit: at the highest dose activity, negative = inhibition, most hits filed as inhibitors. TbPYK enzyme, Kinase-Glo Plus ATP luminescence, 45 min. 410,000 tested, 0.12% active; also: potency is read from the fitted curve at half-maximal effect; % is scaled to controls: 0 for no effect and ±100 for the full control effect; nearly all actives have a fitted effect of over 50% in size
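Quantitative HTS: titrated library compounds versus trypanosomal pyruvate kinase in TEA buffer (pH 7.2) containing KCl, MgCl2, BSA and Tween-20. Reactions were initiated with ADP, 130 uM final. Kinase-Glo Plus luminescence was read after 45 min at RT.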
Cycloheximide cs – counter-screen for Shiga toxin inhibitors: cycloheximide protein synthesis inhibition; cell reporter, cycloheximide protein synthesis inhibition counterscreen; max response, %; AID 2314; 300,000 tested, 12% active; in the data active = max response mostly above about 13%, no sharp cut-off; inactive = mostly below about 14%; also: read at 38.3 µM for the half of the compounds with a filed dose; 0% is about no effect
SARS PLpro yeast – blocks SARS-CoV papain-like protease in a yeast assay; S. cerevisiae expressing SARS-CoV PLpro, growth rescue; Potency, µM (doses to about 32.9 µM), for the others: at the top dose activity, positive = growth rescue, most hits filed as activators; 330,000 tested, 0.19% active; calls by dose curve; also: potency is read from the fitted curve at half-maximal effect; 0% is about no effect; nearly all actives have a fitted effect of over 55% in size
NS1 inh – blocks influenza NS1 protein function; Potency, µM (titrated, usually from 46.1 µM), for inactives: top-dose activity, positive = more growth; 270,000 tested, 0.4% active; AID 2326; calls by dose curve; also: potency is read from the fitted curve at half-maximal effect; actives are rising curves; nearly all actives have a fitted effect of over 50% in size
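OD600 was taken as the measure of yeast growth restored by compound in an NS1-expressing S. cerevisiae strain. Cells had been washed out of glucose medium and diluted 1:100 into galactose -URA medium, pH 6.0.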
Shiga toxin inh – inhibitors of Shiga toxin in Vero cells. Vero cells, Shiga toxin protein synthesis inhibition reporter. inhibition, % at 38.7 µM. 290,000 tested, 9.2% active; in the data active = inhibition mostly above about 28%, no sharp cut-off; inactive = mostly below about 43%; also: 0% is about no effect
LmPK inhibitor – blocks Leishmania mexicana pyruvate kinase activity | Q27686 | purified LmPK, Kinase-Glo ATP luminescence, 1 h | Potency, µM (series often up to 57.5 µM), without a hit: top-dose activity change, negative = inhibition, hits mostly inhibitors | 290,000 tested, 0.37% active | AID 1721; also: potency is read from the fitted curve at half-maximal effect; % is scaled to controls: 0 for no effect and ±100 for the full control effect
Target sequence (Q27686 whole entry, looked up): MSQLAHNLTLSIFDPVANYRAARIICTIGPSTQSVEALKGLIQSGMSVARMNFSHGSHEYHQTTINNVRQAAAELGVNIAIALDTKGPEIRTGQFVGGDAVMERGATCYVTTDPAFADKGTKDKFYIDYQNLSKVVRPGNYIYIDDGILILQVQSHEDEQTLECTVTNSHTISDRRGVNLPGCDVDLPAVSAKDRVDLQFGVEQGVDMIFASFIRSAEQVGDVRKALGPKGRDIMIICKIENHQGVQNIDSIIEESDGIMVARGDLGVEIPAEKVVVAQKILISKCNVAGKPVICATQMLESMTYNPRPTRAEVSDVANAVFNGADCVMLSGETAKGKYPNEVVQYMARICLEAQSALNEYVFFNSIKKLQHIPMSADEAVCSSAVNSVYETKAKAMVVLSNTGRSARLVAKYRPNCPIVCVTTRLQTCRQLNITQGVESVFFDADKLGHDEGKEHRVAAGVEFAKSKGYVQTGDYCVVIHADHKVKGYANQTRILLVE
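In 50 mM imidazole pH 7.2 with 7 mM MgCl2, LmPK (0.1 nM) turned over PEP (0.5 mM) and ADP (0.1 mM) for 1 h at room temperature. Luciferase read-out of ATP.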
* = called active by the depositor; ? = inconclusive; nt = not tested or not shown; ! = not active in a repeat. Unless noted, calls follow the shape of the dose curve; as a rule, active = well fitted curve in the direction sought with a large enough effect; inconclusive = small, poorly fitted or top-dose-only effect, or another doubt; inactive = no such curve, though single readings can be large; an effect the other way counts as inactive or inconclusive.

SMILES | Tb PYK inh | Cycloheximide cs | SARS PLpro yeast | NS1 inh | Shiga toxin inh | LmPK inhibitor
COc1ccc(-c2ccc3sc4ccccc4c(=O)c3c2)cn1 | -9% | nt | nt | nt | nt | nt
COc1cc(-c2cc(C(=O)Nc3ccc(O)cc3)c3ccccc3n2)cc(OC)c1OC | -18% | -2 | 1% | 1% | -8 | 7%
CC(=O)COc1ccc2c(C)c(C)c(=O)oc2c1 | -10% | 52* | 4% | -64% | 79* | -2%
COc1ccc(C(=O)COC(=O)CCNS(=O)(=O)c2ccccc2)cc1Br | 2% | -1 | -1% | 12% | -33 | -9%
O=C(COc1ccc2ccccc2c1Br)N1CCCCC1 | ? | 62* | -4% | -19% | 89* | -5%
Cc1cccn2cc(-c3cccc(NC(=O)C(C)C)c3)nc12 | -3% | nt | nt | nt | nt | nt
Cc1ccc(NCc2ccc([N+](=O)[O-])s2)cc1 | -6% | 25* | -5% | -15% | 49* | -1%
O=C(CSCc1ccccc1Cl)Nc1ccc2c(c1)OCCO2 | -1% | 58* | 4% | -41% | 95* | -4%
C/C(=N\Nc1ccc(Cl)c(C(=O)O)c1)c1cccc2ccccc12 | 7% | 12* | -1% | 9% | 45 | 16%
Nc1ccc(/C=C/C(=O)c2cccs2)cc1 | -3% | 40* | -4% | -35% | 68* | ?
COC(=O)c1csc(C(=O)c2c[nH]c3ccccc23)n1 | -1% | 23*! | nt | nt | 42*! | nt
Cn1cnc([N+](=O)[O-])c1[Se]c1nc(N)nc2c1ncn2[C@@H]1O[C@@H](CO)[C@H](O)[C@@H]1O | nt | nt | nt | -3% | nt | nt
COc1ccc(-c2nc(N)n(C(C)=O)n2)cc1 | 3% | 13 | 3% | 0% | 12 | -12%
O=C(N/N=C/c1cn(-c2ccccc2)nc1-c1cccs1)c1ccc(Cl)cc1 | -2% | -3 | -3% | 22% | 8 | -2%
COc1cc(O)oc1C=Nc1ccc(Cl)cc1Cl | -4% | 28* | -7% | -51% | 35* | 4%
O=C(Nc1ncc(Cc2cccc(C(F)(F)F)c2)s1)C1CCCO1 (configuration not stated) | 3% | 34* | -6% | ? | 35* | -1%
Cc1ccc(NC(=O)Cc2ncon2)cc1Cl | -1% | 20 | -1% | -6% | 32 | 2%
Cc1ccccc1CSc1cn(CC(=O)N2CCCCC2)c2ccccc12 | -5% | nt | nt | nt | nt | nt
CC1CCC(=NNC(=O)Cc2ccccc2)CC1 (configuration not stated) | -2% | 14* | -4% | 8% | 9 | 2%
Cc1ccc(C=Nc2ccccc2C(N)=O)o1 | 13% | 61* | -24% | ? | 61* | -23%
CC(C)(C)c1csc(NC(=O)c2c(F)c(F)c(F)c(F)c2F)n1 | -4% | -3 | -16% | -78% | -13 | 2%
CC(=O)Nc1cc(C(=O)OCC(=O)c2ccc(C)cc2)ccc1C | 31% | 86* | 13% | 2% | 128* | -3%
OCC[C@H]1C[C@@H](O)[C@H](O)[C@]2(Cc3ccccc3CO2)O1 | -2% | nt | -2% | nt | nt | nt
CC(C)(C)OC(=O)NCCc1nnc(SCC(=O)Nc2ccc(Br)cc2)o1 | -4% | -3 | -1% | 4% | 25 | 3%
COc1ccc(C)c2sc(=NC(=O)c3ccc(C(C)=O)cc3)n(C)c12 | -14% | 38* | -2% | 3% | 67* | -29%
SMILES | Tb PYK inh | Cycloheximide cs | SARS PLpro yeast | NS1 inh | Shiga toxin inh | LmPK inhibitor
Fc1ccc(N/N=C/c2ccncc2)c(F)c1 | -9% | 40* | -43% | -4% | 50* | -16%
Cc1oc2cc(O)cc(O)c2c(=O)c1-c1ccc2c(c1)OCCCO2 | -8% | 34* | -20% | -102% | 116* | 4%
CC1=NNC(=O)C1CC(=O)N/N=C/c1sccc1C (configuration not stated) | 4% | 12 | 3% | 0% | 1 | 3%
CC1(c2nnnn2Cc2ccccc2)CCC(=O)N1Cc1ccco1 (configuration not stated) | 2% | nt | nt | nt | nt | nt
O=C(CSCC(=O)Nc1cccc2ccccc12)Nc1cccc2ccccc12 | 1% | -4 | 0% | 12% | 24 | 1%
Cc1ccc(-c2ccc(=O)n(C(C)C(=O)Nc3ccccc3Cl)n2)cc1C (configuration not stated) | -7% | nt | nt | nt | nt | nt
COc1ccc(-c2c(C)nn3c(N)c(-c4ccccc4)cnc23)cc1OC | 6% | 18* | -2% | -8% | 88 | 13%
CCOC(=O)c1ccc(NC(=O)CN2CCN(Cc3ccccc3)CC2)cc1 | 6% | 0 | 0% | -1% | -18 | 1%
